# Shown are actives, neighbours in structure and some others; about 2.3% of the full set was active somewhere.
# ATXN viability = reduces viability in counter-screen for ATXN expression inhibitors | S2 cells (HEK-293 line with an ATXN2-luciferase reporter) viability, CellTiter-Fluor protease fluorescence, 24 h | Potency, µM (top dose mostly 56.7 µM), actives largely listed as cytotoxic | AID 651635 | 0.49% of 400,000 active; note: nearly all actives have a fitted effect of over 40% in size
# HepG2 viability = counter-screen for TGF-b inhibitors: cytotoxicity in HepG2 cells. HepG2 CAGA-GFP viability, ATP luminescence, 18 h. Potency, µM (titrated, usually from 46.1 µM), for the others: top-dose activity change, negative = cytotoxicity, hits mostly cytotoxic. 0.76% of 410,000 active. AID 588856
#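 CellTiter-Glo luminescence gave cytotoxicity after 18 hours at 37 degrees C. The cells were HepG2 CAGA-GFP in 1% FBS DMEM, stimulated with 500 pg/mL TGF-beta after compound addition. %Activity was normalised to no-cell wells (complete cell-killing) and DMSO (no toxicity), and curves were fitted and classified.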
# TGFb SMAD3 inh = blocks TGF-b signaling; Potency, µM (titrated, usually from 46.1 µM), without a hit: at the top dose activity, negative = inhibition, actives largely listed as inhibitors; AID 588855; 1.2% of 410,000 active; HepG2 CAGA-GFP TGF-b/SMAD3 reporter, GFP fluorescence, 18 h; TGF-beta stimulated, 500 pg/mL final; note: % is set by controls: 0 for no effect and ±100 for the full control effect; nearly all actives have a fitted effect of over 65% in size
#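 Inhibition was scored as loss of TGF-beta-induced (500 pg/mL final, 18 hours, 37 degrees C) GFP in HEPG2 cells carrying a CAGA-GFP reporter, in DMEM with 1% FBS. Well GFP was summed per cell; Activity was normalised to unstimulated and stimulated DMSO wells, then concentration-response fitting.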
# ATXN2 expr inh = reduces ATXN2 reporter expression in HEK-293 cells | HEK-293 ATXN2-luciferase reporter, luminescence, 24 h | Potency, µM (top dose mostly 57 µM), for the others: at the highest dose activity change, negative = inhibition, usual class: inhibitors | 0.72% of 360,000 active | AID 1745845; note: % is set by controls: 0 for no effect and ±100 for the full control effect; nearly all actives have a fitted effect of over 55% in size
#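 qHTS (up to 57 uM final) was run with 24 h compound exposure of reporter cells at 37 °C. Each well was multiplexed: SteadyGlo luminescence measured ATXN2-luciferase expression after a fluorogenic Gly-Phe-AFC viability readout (25 uM final).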
# * marks the source's active call; other numbers are inactive results; i = inactive; ? = inconclusive; . = no result given; ! = a repeat was not active. Calls come from the whole dose curve; as a rule, active = well fitted curve in the direction sought with a large enough effect; inconclusive = small, poorly fitted or top-dose-only effect, or another doubt; inactive = no such curve, though single readings can be large; an effect the other way counts as inactive or inconclusive. Potency is the fitted concentration of half-maximal effect.
SMILES,ATXN viability,HepG2 viability,TGFb SMAD3 inh,ATXN2 expr inh
Cc1ccc(NC(=O)Cn2cc(C=O)c3ccccc32)cc1,i,-29.3%,7.94µM*,-8.9%
O=C(Nc1nccs1)c1ccc(S(=O)(=O)NCC2CCCCC2)cc1,i,-4.6%,?,-11.2%
CNC(=O)c1cc(Oc2ccc(NC(=O)Nc3ccc(Cl)c(C(F)(F)F)c3)c(F)c2)ccn1,.,.,.,19.3µM*
O=S(=O)(NCc1ccc(Cl)cc1)c1ccc2[nH]c3c(c2c1)CCCC3,?,15.8µM*,15.8µM*,?
COc1ccc(N(CC(O)Cn2c3ccccc3c3ccccc32)S(=O)(=O)c2ccccc2)cc1 (centres undefined),i,-33.9%,?,-5.6%
CCOc1ccc2nc(NC(=O)c3ccco3)sc2c1,i,-52.3%,-5.8%,-28.8%
COc1cc(OC)c(OC)cc1/C=C/c1nc2ccccc2o1,.,-27.8%,6.3%,.
Cc1cccc2cc(CN(C(=O)c3ccc(N4CCCCC4)cc3)C3CC3)c(N3CCC(O)CC3)nc12,i,.,.,.
O=C1C=C(Nc2ccc(F)cc2)c2ccccc2C1=O,i,4.47µM*,3.98µM*,?
COCCC1CCCCN1Cc1nc(N2CCCCC2)c2cc(OC)c(OC)cc2n1 (centres undefined),i,.,.,.
O=C(Cn1cncn1)NCC1Cc2cc(-c3ccsc3)cc(Cl)c2O1 (centres undefined),i,.,.,.
COc1ccccc1NC(=O)Cc1csc(NC(=S)Nc2ccccc2)n1,?,-37.3%,14.1µM*,-12.6%
Cc1cc(N)c2cc(NC(=O)/C=C/c3ccccc3Cl)ccc2n1,8.91µM*,7.08µM*,7.08µM*,.
Cc1c(C(=O)N2CCN(C(C)C)CC2)sc2ncnc(NCc3ccco3)c12,i,.,.,.
Cc1ccc(-n2c(SCc3ccccc3C)nc3[nH]ncc3c2=O)cc1C,?,-106.4%,?,?
O=C(NNC(=S)Nc1ccccc1)NNC(=S)Nc1ccccc1,i,-3.7%,-24.7%,4.2%
C=C1C=C(C(F)F)n2ncc(C(=O)NCc3ccc(F)cc3)c2N1,.,3.6%,1.9%,.
Cc1ccc(CNCc2cn[nH]c2-c2ccc(C)cc2)cc1,.,-15.1%,-16.6%,.
CC1CN(c2ccc([N+](=O)[O-])c(NCCOc3ccc(Cl)cc3)c2)CC(C)N1 (centres undefined),.,14.1µM*,?,.
NCc1c[nH]c(=S)n1[C@H]1CCc2c(F)cc(F)cc2C1,.,.,.,49.2%
CN(Cc1ccccc1)C1=CC(=[N+]2CCCCC2)CC(C)(C)C1,i,-25.6%,11.2µM*,?
Cc1ccc(Cl)c2sc(NC(=O)C3CC3)nc12,i,11.2µM*,?,6.1%
CCNc1cc(NC2CCC(O)CC2)nc(Nc2ccc3c(ccn3Cc3ccccc3)c2)n1 (centres undefined),.,.,.,-18.6%
Oc1cc(O)c(/C=C/c2ccnc3ccccc23)c(O)c1,.,3.6%,-1.0%,.
NC(=S)n1[nH]c(-c2ccc([N+](=O)[O-])cc2)c(N=Nc2ccc(Cl)cc2)c1=O,i,2.51µM*,2.51µM*,?
SMILES,ATXN viability,HepG2 viability,TGFb SMAD3 inh,ATXN2 expr inh
C=CC[C@@H](CC(=O)N(CCO)Cc1ccccc1)C(=O)N[C@H](COC(=O)[C@H](CC=C)CC(=O)OC(C)(C)C)Cc1c[nH]c2ccccc12,22.4µM*,-1.9%,?,?
COc1ccc(-c2nc3ccccc3n2Cc2ccccc2)cc1,?,-24.8%,?,-36.7%
COc1ccc2[nH]c(C(O)C(O)c3nc4c(OC)c(OC)ccc4[nH]3)nc2c1OC (centres undefined),.,1.8%,-13.7%,.
COC(=O)C1=C(C)N(Cc2ccccc2)C(=NCc2cccc(C(F)(F)F)c2)N[C@H]1c1cccc(F)c1,.,14.1µM*,?,31.6µM*
CCC(=O)NS(=O)(=O)c1ccc(-c2c(-c3ccccc3)noc2C)cc1,i,.,.,.
Cn1c2ccccc2c2ccc3c(c21)C(=O)C=CC3=O,5.97µM*,-8.8%,0.0%,?
COC(=O)c1ccccc1C(=O)NCC1Cc2cc(-c3nc(C)cnc3C)ccc2O1 (centres undefined),i,.,.,.
COc1cccc(/C=N/Nc2ncnc(N)c2[N+](=O)[O-])c1OC,i,-12.5%,4.3%,8.91µM*
N#CNC(=Nc1cccc(F)c1)SCc1ccccc1,i,-48.9%,-14.8%,.
CC1(C)CC(=O)C(N=Nc2ccc(C(F)(F)F)cc2[N+](=O)[O-])=C(O)C1,?,-57.2%,12.6µM*,?
CCOc1ccc(CCN2C(=O)C(=O)N([C@@H](CC(C)C)CN3CCC[C@@H]3CN3C(=O)C(=O)NC[C@@H]3Cc3ccccc3)C[C@@H]2CC(C)C)cc1,.,-36.7%,10µM*,?
Cn1c(-c2ccccc2)c(CCO)c2ccccc21,i,-37.1%,-8.4%,-1.3%
COCCCOc1cc(C[C@@H](C[C@H](N)[C@@H](O)C[C@H](C(=O)NCC(C)(C)C(N)=O)C(C)C)C(C)C)ccc1OC,i,.,.,6.3%
Cc1ccc(Cl)cc1-n1ncc2c(N3CCN(Cc4ccccc4)CC3)ncnc21,17.8µM*,1.1%,21.7%,15.8µM*
Cc1ccc(C)c(N2CCN(C(=O)c3cc4c(=O)n(Cc5ccccc5)ccc4nc3C)CC2)c1,?,-33.5%,10µM*,?
COc1ccc(C(=O)c2sc(Nc3cc(Cl)ccc3C)nc2N)cc1OC,i,-25.8%,?,?
CCCC1=Nc2cc(C(=O)N3CCC(C(=O)OCC)CC3)ccc2Sc2ccccc21,i,-9.0%,12.6µM*!,-0.2%
Nc1c(C(=O)NCc2ccco2)c2nc3ccccc3nc2n1CCc1ccc(F)cc1,.,-102.8%,15.8µM*,-34.3%
COC(=O)C1=C(C(=O)OC)C(C(=O)OC)C(C(=O)OC)C(C(=O)OC)(C(=O)OC)C(C(=O)OC)=C1C(=O)OC (centres undefined),33.6µM*,-41.0%,-27.9%,?
CC(C)n1c(-c2ccc(N(C)C)cc2)nc2ccccc21,?,-52.5%,?,52.2%
Cc1ccc(C)c(S(=O)(=O)NCC(c2ccco2)S(=O)(=O)c2ccc(F)cc2)c1 (centres undefined),.,-37.3%,11.2µM*,.
O=C1C(Nc2ccccc2)=C(N2CCCCC2)C(=O)c2ccccc21,?,-51.6%,-3.3%,-11.3%
CCCN(CC(=O)Nc1ccccc1C)C(=O)COc1c(C)cccc1C,?,4.0%,-7.0%,4.3%
CS(=O)(=O)c1ccc(NC(=O)COc2ccccc2C(=O)Nc2ccccc2)cc1,.,-17.0%,-7.4%,.

# Screening data deposited in PubChem BioAssay by National Center for Advancing Translational Sciences (NCATS).
